Measles CPE: protection of cells from measles virus; 1.5% of 140,000 active; Measles virus-infected cells, CPE protection, absorbance; AID 841; protection (pct of control), % at 4 µM; in the data active means protection mostly above about 24%, no sharp cut-off; inactive means mostly below about 26%
CYP2C9 inhib: blocks human cytochrome P450 2C9 | 20% of 96,000 active | P11712 | CYP2C9 Supersomes, luciferin-H conversion, luminescence | inhibition, % at 5 µM;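 active means blocking of liver enzyme CYP2C9 beyond about 50% at 5 µM, limit read from the data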
CYP2C19 activ: activators of human cytochrome P450 2C19; P33261; recombinant CYP2C19, luciferin-H EGE luminescence; active compounds read high; 0 = fully inhibited enzyme, 1 = untreated enzyme; activation factor at 5 µM; 96,000 tested, under 10 active;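 active means activation factor of at least 2 at 5 µM in the primary screen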
Target sequence (P33261 whole entry, looked up): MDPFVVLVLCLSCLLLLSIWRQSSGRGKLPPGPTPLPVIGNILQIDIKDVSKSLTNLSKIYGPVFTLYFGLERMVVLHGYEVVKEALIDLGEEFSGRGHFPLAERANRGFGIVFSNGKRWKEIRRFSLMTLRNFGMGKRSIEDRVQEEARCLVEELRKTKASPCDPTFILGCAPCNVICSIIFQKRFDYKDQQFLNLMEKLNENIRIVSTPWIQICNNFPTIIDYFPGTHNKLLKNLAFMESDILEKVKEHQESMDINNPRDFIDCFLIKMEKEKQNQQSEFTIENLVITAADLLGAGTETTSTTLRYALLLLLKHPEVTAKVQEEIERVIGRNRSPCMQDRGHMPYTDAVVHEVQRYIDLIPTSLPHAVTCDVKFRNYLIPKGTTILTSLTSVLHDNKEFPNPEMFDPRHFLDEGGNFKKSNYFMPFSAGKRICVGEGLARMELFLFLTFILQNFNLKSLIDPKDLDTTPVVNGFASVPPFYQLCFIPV
CYP2C19 inhib: blocks human cytochrome P450 2C19 | inhibition, % at 5 µM | AID 778 | 21% of 96,000 active | CYP2C19 Supersomes, luciferin-H EGE luminescence, 30 min;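 active means CYP2C19 inhibition above a set limit at 5 µM in the primary screen, cut at about 50% in these data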
CYP2C9 activ: increases human cytochrome P450 2C9 activity; P11712; recombinant CYP2C9, luciferin-H conversion, luminescence; active compounds read high; factor 1 = untreated enzyme, 0 = blocked; activation factor at 5 µM; 1.4% of 96,000 active; AID 1024;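 active means activation factor of 2 or more for CYP2C9 at a 5 µM dose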
Large screens that a line does not name were inactive. This is a sample that favours compounds with a hit; in the whole collection about 22% have one here.

O=C1NN=C(c2ccc(Cl)cc2)CC1c1cccc(Cl)c1 (configuration not stated)	CYP2C19 inhib 68
COc1ccccc1C(=O)NCCCNc1ccc([N+](=O)[O-])cc1	Measles CPE 27 (no result: CYP2C9 inhib, CYP2C19 activ, CYP2C19 inhib, CYP2C9 activ)
CC(=O)C1=NN(c2ccccc2)C(c2ccc3c(c2)OCO3)N1c1ccccc1 (configuration not stated)	none (no result: CYP2C9 inhib, CYP2C19 activ, CYP2C19 inhib, CYP2C9 activ)
Cc1ccc(S(=O)(=O)N(C)c2ccc(C(=O)N3CCC(C(N)=O)CC3)cc2)cc1	none
COc1ccccc1CNC(=O)CN(c1ccc(C)cc1)S(=O)(=O)c1c(C)nn(C)c1C	CYP2C9 inhib 81, CYP2C19 inhib 70
O=C(CCN1CCOCC1)c1ccc2c(c1)OCCO2	none (no result: CYP2C9 inhib, CYP2C19 activ, CYP2C19 inhib, CYP2C9 activ)
CN1CCN(NC(=O)C23CC4CC(CC(C4)C2)C3)CC1	none (no result: CYP2C9 inhib, CYP2C19 activ, CYP2C19 inhib, CYP2C9 activ)
OC(COc1ccccc1)CN1C2=NCCCN2c2ccccc21 (configuration not stated)	none
Cc1ccc(C2CC(=O)Nc3cc4c(cc32)OCO4)o1 (configuration not stated)	CYP2C19 inhib 84
CC1(C)N=C(c2ccc(Cl)cc2)C(=O)N1	CYP2C19 inhib 87
COc1ccc(S(=O)(=O)N2CCC(C(=O)N3CCc4ccccc4C3)CC2)cc1Cl	CYP2C19 inhib 92
O=C(COc1ccccc1)N1CCc2ccccc21	none (no result: CYP2C9 inhib, CYP2C19 activ, CYP2C19 inhib, CYP2C9 activ)
COc1ccc(NC(=O)Cn2c(=O)sc3ccccc32)cc1	none
O=C(C1CCN(S(=O)(=O)c2cnc[nH]2)CC1)N1CCN(c2ncccn2)CC1	none
COc1ccc(/C=C(/NC(=O)c2ccccc2)c2nc3ccccc3[nH]2)cc1OC	none
CCOC(=O)c1sc(NC(=O)CSc2nc3c(c(-c4ccc(OC)cc4)c2C#N)CCCC3)c(C#N)c1C	CYP2C9 inhib 64.5
Cn1c(C(O)c2ccc3c(c2)OCO3)nc2ccccc21 (configuration not stated)	CYP2C9 inhib 62, CYP2C19 inhib 97
c1cnn(-c2nc(N3CCOCC3)nc(N3CCOCC3)n2)c1	CYP2C9 inhib 53
O=[N+]([O-])c1ccc(CSc2nnc(SCc3ccccc3)s2)cc1	none (no result: CYP2C9 inhib, CYP2C19 activ, CYP2C19 inhib, CYP2C9 activ)
Cn1c(SCC(=O)Nc2sc3c(c2C#N)CCC3)nnc1C1COc2ccccc2O1 (configuration not stated)	CYP2C9 inhib 67
CSc1nc(-c2ccco2)nn1C(=O)c1ccco1	none
N#Cc1ccc(NC(=O)COC(=O)C2=COCCO2)cc1	none
Cc1ccc(Nc2nc(N)nc(CN3CCN(C)CC3)n2)cc1	none
COc1cc(C)c(/C=C(\C#N)C(=O)Nc2ccc(C)cc2)cc1C(C)C	none (no result: CYP2C9 inhib, CYP2C19 activ, CYP2C19 inhib, CYP2C9 activ)
CC(=O)Nc1c(O)nc(SCC(=O)Nc2c(C)cccc2C)[nH]c1=O	none
CCOC(=O)c1cc2sccc2n1CC(=O)N1CCCc2ccccc21	CYP2C9 inhib 94, CYP2C19 inhib 98
COc1cc2c(C#N)c(N3CCN(c4ccccc4OC)CC3)nc(N)c2c(N)n1	CYP2C9 inhib 68, CYP2C19 inhib 100
CCOC(=O)/C(C#N)=C1/SC(CC)C(=O)N1c1ccc(Br)cc1 (configuration not stated)	CYP2C19 inhib 78
Cc1c(NC(=O)CN2C(=O)c3ccccc3S2(=O)=O)c(=O)n(-c2ccccc2)n1C	none (no result: CYP2C9 inhib, CYP2C19 activ, CYP2C19 inhib, CYP2C9 activ)
COc1ccc(Cl)cc1S(=O)(=O)n1nnc2ccccc21	none
Cc1ccc(NC(=O)NCCCc2ccccc2)cc1	CYP2C19 inhib 59
C=C(C)CSCc1nc2ccccc2[nH]1	CYP2C19 inhib 90
C/C(=N\NC(=O)NC1CCCCC1)C1CCCCC1	none (no result: CYP2C9 inhib, CYP2C19 activ, CYP2C19 inhib, CYP2C9 activ)
COC(=O)CSc1nnc(-c2cccnc2)n1-c1cc(OC)cc(OC)c1	none
O=C(CC12CC3CC(C1)CC(CC(=O)NC1=NCCS1)(C3)C2)NC1=NCCS1	none
COc1ccc(CCNC(=O)CCNS(=O)(=O)c2cccc3nonc23)cc1OC	CYP2C19 inhib 72
O=C(COc1ccc(S(=O)(=O)NC2CCCCC2)cc1)NCc1ccccn1	none
Cc1cc(=O)[nH]c(SCC(=O)c2ccccc2)c1C#N	CYP2C9 inhib 85
COCCOc1ccc(C(F)(F)F)cc1NC(=O)c1ccccc1	none (no result: CYP2C9 inhib, CYP2C19 activ, CYP2C19 inhib, CYP2C9 activ)
CCC(C)N1C(=O)CCC1C(=O)N1CCN(c2ccccc2F)CC1 (configuration not stated)	none
CC(C)Oc1ccc(-c2cc(C(=O)NCCN3CCOCC3)c3ccccc3n2)cc1	none
Cn1cc(-c2nnc(-c3ccccc3)o2)c2ccccc21	CYP2C9 activ 2.4
CCn1c(CNC(=O)c2ccc3c(c2)OCO3)nnc1SCC(=O)Nc1cc(C)ccc1OC	none
O=C(Cc1ccc(F)cc1)Nc1ccc(F)c([N+](=O)[O-])c1	Measles CPE 72, CYP2C19 inhib 56
Cc1cc(C)c(NC(=O)/C(=C/c2ccco2)c2ccccc2)c(C)c1	CYP2C9 inhib 68, CYP2C19 inhib 77
COc1cccc(C2CC(c3ccccc3C)n3nc(N)nc3N2)c1 (configuration not stated)	none
COc1ccc(C(=O)Nn2c(SCC(=O)NC3CCCC3)nc3ccccc3c2=O)cc1	none
Brc1ccccc1CN1CCC(N2CCCCC2)CC1	none
COc1cc(SC)ccc1C(=O)Nc1ccccc1	none
Cn1cc(S(=O)(=O)N2CCN(C(=O)c3ccco3)CC2)c(=O)n(C)c1=O	none
O=C(CNS(=O)(=O)c1ccc(Br)s1)N1CCCC1	CYP2C19 inhib 64
CCOC(=O)c1c(C)c(C(=O)NCc2ccc3c(c2)OCO3)c(C)n1C	CYP2C9 inhib 60
O=C(CSc1ncn[nH]1)Nc1nc(-c2ccccc2)cs1	CYP2C19 inhib 64
CCN1CCN(CCNC(=O)C2CCN(Cc3nc(-c4ccc(Cl)cc4)oc3C)CC2)CC1	none
COc1ccc(CNS(=O)(=O)c2ccc(OC)cc2)cc1	CYP2C19 inhib 76
CCOc1ccc(NS(=O)(=O)c2ccc(NC(=S)NC(=O)C(C)C)cc2)cc1	CYP2C9 inhib 95.1, CYP2C19 inhib 82.0
COC(=O)Cc1[nH]nc2c1C(c1c[nH]c3ccccc13)C(C#N)=C(N)O2 (configuration not stated)	CYP2C19 inhib 51.8
O=C1CCc2cc(S(=O)(=O)N3CCC(C(=O)NC4CCCCCCC4)CC3)ccc2N1	CYP2C9 inhib 57
Fc1ccccc1N1CCN(C(c2ccncc2)c2nnnn2C2CCCC2)CC1 (configuration not stated)	CYP2C9 inhib 64, CYP2C19 inhib 86
Cc1onc(-c2ccccc2Cl)c1-c1nc(-c2ccccn2)no1	CYP2C9 inhib 97
CC(NC(=O)c1ccc(Cn2cc([N+](=O)[O-])cn2)o1)c1ccccc1 (configuration not stated)	none
Cc1ccc2c(c1)c1c(n2CC(O)Cn2c(C)nc3ccccc32)C(=O)CCC1 (configuration not stated)	CYP2C9 inhib 86
CC12CCC(c3c(CO)nn(-c4ccccc4)c31)C2(C)C (configuration not stated)	CYP2C19 inhib 59

Bioassay records from PubChem BioAssay.
